Assay outcomes: PubChem, several laboratories
A selection: hits, their analogues and other compounds. The true share with any hit is near 4.6%.
tim10-1 inh: tim10-1 yeast growth inhibition; S. cerevisiae tim10-1 ts strain growth, BacTiter-Glo, 24 h; inhibition, % at 20 µM; actives 2.2% (n = 330,000);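 active means inhibition of at least 40%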;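 further: mutant grown at 25 °C; 0% = DMSO wells with yeast and 100% = wells holding no yeast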
SKKanGAS inh: SKKanGAS growth inhibition. S. pyogenes SKKanGAS, kanamycin growth, BacTiter-Glo, 6 h. inhibition, % at 7.5 µM. actives 1.3% (n = 300,000). AID 1662;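 active means mean replicate score, as percent of positive control median, at least 50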;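 further: strain carries kanamycin resistance gene driven by streptokinase promoter and grows in 40 µg/ml kanamycin; loss of luminescence reflects streptokinase promoter inhibition or plain growth inhibition; 0% = median of DMSO wells and 100% = positive control at its reference dose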
tim23-1 inh: inhibits growth of tim23-1 mutant yeast; S. cerevisiae tim23-1 growth, BacTiter-Glo luminescence, 24 h; inhibition, % at 20 µM; actives 1.3% (n = 330,000);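 active means growth inhibition of the mutant yeast at or above 50%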;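 further: temperature-sensitive mutant grown at 25 °C; plate controls were DMSO-treated mutant yeast for no effect and medium wells lacking yeast for full effect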
TIM10 inh: TIM10 yeast growth inhibition. inhibition, % at 10 µM. actives 1.4% (n = 330,000). AID 463195. S. cerevisiae TIM10 strain growth, BacTiter-Glo luminescence, 24 h;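 active means inhibition of 40% or more at the single tested concentration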;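 further: wild-type TIM10 isogenic control strain grown at permissive 25 °C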
NLRP3 yeast inh: NALP3 inhibition in yeast | Yeast reconstituted NLRP3/ASC/caspase-1, beta-gal luminescence, 24 h | inhibition, % at 10 µM | actives 0.39% (n = 330,000);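 active means inhibition of 50% or more; inactive means inhibition below 50%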;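 further: plate controls were induced DMSO wells for no effect and uninduced yeast grown without galactose for full effect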
tim10-1 conf: confirmation of tim10-1 mutant yeast growth inhibitors | AID 463213 | S. cerevisiae tim10-1 ts strain growth, BacTiter-Glo, 24 h | shares compounds with tim10-1 inh | inhibition, % at 20 µM | actives 56% (n = 7,400);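 active means inhibition of yeast growth at or above a set limit in either of two repeat tests at 20 µM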;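 further: tim10-1 mutant grown at permissive 25 °C to find synthetic lethal compounds; 0% = DMSO yeast wells and 100% = medium wells without yeast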
TIM10 conf: TIM10 yeast growth inhibition, confirmed; shares compounds with TIM10 inh; S. cerevisiae tim10 strain growth, BacTiter-Glo luminescence, 24 h; inhibition, % at 10 µM; actives 63% (n = 4,600); AID 463215;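 active means inhibition of yeast growth at or above a set limit in either of two replicates at 10 µM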;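 further: this counterscreen used the strain with wild-type TIM10; 0% = yeast with DMSO and 100% = medium wells lacking yeast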
* = called active by the depositor; x = not tested or not shown.

SMILES | tim10-1 inh | SKKanGAS inh | tim23-1 inh | TIM10 inh | NLRP3 yeast inh | tim10-1 conf | TIM10 conf
CCNC(=S)N/N=C(\C)c1ccc2ccccc2c1 | 42* | -20 | 35 | 53* | 4 | 31* | 38*
Nc1c(C(=O)Nc2ccccc2F)sc2nc(-c3ccco3)ccc12 | 18 | 11 | 6 | 41* | 9 | x | 19
COc1cc(/C=C2\SC(c3ccc(C)cc3)=NC2=O)ccc1O | 52* | 15 | 50 | 46* | 18 | 31* | 43*
CCN1/C(=C\C(=S)Nc2ccccc2)Sc2ccccc21 | 45* | 5 | 40 | 50* | 30 | 12 | 43*
COC(=O)/C=C1\OC(c2ccccc2)=CC1=O | 42* | -4 | 39 | 40* | -9 | 29 | 32*
Cc1ccc(CSCC(=O)N2CCN(Cc3ccc4c(c3)OCO4)CC2)cc1 | 57* | -3 | 39 | 41* | 9 | 41* | -24
CN(C)C(=C(C#N)C#N)N1CCN(c2ccc(Cl)c(Cl)c2)CC1 | 42* | 1 | 27 | 8 | -15 | 10 | x
CCOc1ccc(C(=O)/C=C/c2cc(OC)c(OC)c(OC)c2)cc1 | 45* | -3 | 25 | 32 | 5 | 29 | x
CC(C)c1ccc(S(=O)(=O)c2ccc(NN)cc2)cc1 | 44* | x | 46 | 42* | 12 | 34* | 31*
Nc1c(C(=O)NCCc2ccc(Cl)cc2)sc2ccc(S(=O)(=O)N3CCCCC3)cc12 | 43* | 42 | 41 | 44* | 17 | 35* | 28
Cc1cc2c3c(c1)C(C)CC(C)(C)N3C(=O)C2=C(C#N)C#N (configuration not stated) | 57* | 6 | -44 | 59* | 14 | 46* | 49*
NC(=O)CSc1nc2sc3c(c2c2ncnn12)CCCC3 | 42* | 6 | 33 | 27 | 12 | 34* | x
Clc1cccc(C2Nc3cccc4cccc(c34)N2)c1Cl | 42* | 20 | 48 | 26 | 26 | 58* | x
CC(=O)c1ccccc1NC(=O)CCCNC(=O)c1ccc(Cl)cc1 | -6 | -3 | 14 | 9 | 18 | x | x
CCn1nc(C(=O)NCc2nnc3ccccn23)c2ccccc2c1=O | -5 | x | -5 | -6 | 12 | x | x
O=C(COC(=O)c1ccc([N+](=O)[O-])o1)NCc1ccc2c(c1)OCO2 | -197 | x | -17 | -153 | 14 | x | x
C=CCN(C/C(=N\O)c1sc(C(=O)OCC)nc1C)c1cccc(Br)c1 | 11 | 10 | 23 | 6 | 15 | x | x
CC(C)(C)c1nn(-c2ccccc2)c2nc(Cl)c(C=O)cc12 | 13 | -6 | 27 | 10 | 3 | x | x
Cc1cccc(NC(=S)N/N=C/c2ccc3c(c2)OCO3)c1 | 42* | -4 | 45 | 47* | -24 | 29 | 25
Cc1cc(=O)n2nc(N3CCCC(C(=O)NCc4cccc(Br)c4)C3)sc2n1 (configuration not stated) | -10 | 1 | 0 | -1 | 2 | x | x
Cc1cccc(Nc2c([N+](=O)[O-])c(=O)n(C)c3ccccc23)c1 | 17 | 5 | 14 | -23 | 12 | x | x
Cc1ccc(-c2[nH]nc(N)c2N=Nc2ccccc2C)cc1 | 56* | 75* | 20 | 45* | 29 | 0 | 46*
COc1ccc(-c2noc(CNC(=O)c3ccoc3C)n2)cc1OC | -1 | -1 | -7 | 6 | 16 | x | x
Cc1cccc(-c2nnc3sc(-c4ccccc4C)nn23)c1 | 55* | 9 | 33 | 41* | 18 | 66* | 44*
CSc1nc2c(c(-c3ccccc3)c1C#N)CCC2 | 48* | 1 | 31 | 4 | 21 | 32* | x
SMILES | tim10-1 inh | SKKanGAS inh | tim23-1 inh | TIM10 inh | NLRP3 yeast inh | tim10-1 conf | TIM10 conf
Cc1ccc(S(=O)(=O)CCC(=O)Oc2ccc3c(C)cc(=O)oc3c2)cc1 | 13 | 36 | 17 | 15 | 6 | x | x
CSc1ccccc1OCc1cc(C(=O)NCCC2=CCCCC2)no1 | 7 | 0 | -4 | 0 | 18 | x | x
Cc1sc2ncnc(N3CCCCC3C)c2c1C (configuration not stated) | 42* | 7 | 28 | 6 | 23 | 22 | x
Cc1scc(-c2n[nH]c(=S)n2C(C)c2ccccc2)c1C (configuration not stated) | 42* | 4 | 37 | 43* | 31 | 29 | 10
O=C(Nc1ccccc1Cl)C1CCCN(c2ncnc3c2nc2n3CCCCC2)C1 (configuration not stated) | 54* | 1 | 40 | 22 | 15 | 12 | x
Cc1nn(-c2ccccc2)c2c1C1(C(=O)N(C)c3ccccc31)C(C#N)=C(N)O2 (configuration not stated) | 67* | -2 | 39 | 41* | -7 | 54* | 30
Oc1ccccc1-c1ccn[nH]1 | -4 | x | 2 | -10 | 23 | x | x
CCOc1cc(N2CCOCC2)c(OCC)cc1NC(=O)c1cc(S(=O)(=O)N2CCOCC2)ccc1F | 16 | x | 25 | 10 | -1 | x | x
CC(C)(C)NC(=S)NCC1CC1 | 5 | 4 | -3 | 10 | 8 | x | x
CCN1CCN(C(=O)c2ccc3c(=O)n(CCc4ccccc4)c(=O)[nH]c3c2)CC1 | -7 | 14 | 16 | -1 | 23 | x | x
CCN(CC)/C(Sc1ccccc1)=C(/C(Cl)=C(Cl)Cl)[N+](=O)[O-] | 46* | 1 | 39 | 42* | -11 | 33* | 35*
Cc1ccc(COc2ccccc2C(=S)N2CCCC2)cc1 | 40* | 11 | 27 | 42* | 18 | 24 | 23
COCCCn1c(SCC(=O)n2c(C)c(C)c3ccccc32)nnc1-c1ccoc1C | 44* | -2 | 34 | 40* | 17 | 33* | -6
Cc1cc2ncn(/N=C/c3ccc([N+](=O)[O-])s3)c2cc1C | x | 22 | x | x | x | x | x
Cc1ccc(/C=c2\sc3nc(-c4ccco4)nn3c2=O)o1 | 25 | 38 | 16 | 7 | 31 | x | x
Cc1ccc(C(=O)Cn2c(NCCO)nc3ccccc32)cc1 | 2 | -1 | 0 | -1 | -4 | x | x
Cc1noc(C)c1C(=O)N(CC(C)C)c1nc2ccccc2s1 | 30 | -10 | 37 | 7 | 9 | x | x
CCc1nccn1S(=O)(=O)c1ccccc1[N+](=O)[O-] | 50* | -9 | 42 | 44* | 6 | 62* | 57*
O=C(COC(=O)/C=C/c1ccc(F)cc1)NC1CCS(=O)(=O)C1 (configuration not stated) | 0 | x | 9 | 3 | 4 | x | x
CCSc1nnc(NC(=O)c2nc(-c3ccccc3)n(-c3ccccc3)n2)s1 | 55* | 63* | 50 | 51* | 20 | 52* | -21
CN(C)/N=C/C=C1\CCC/C(=C\c2ccc(F)c(F)c2)C1=O | 46* | -12 | 46 | 30 | 10 | 48* | x
